Source: PubChem BioAssay (NCATS)
Records with an inconclusive call do not appear. Active and inactive are the calls of the source. Calls follow the shape of the dose curve; as a rule, active = well fitted curve in the direction sought with a large enough effect; inconclusive = small, poorly fitted or top-dose-only effect, or another doubt; inactive = no such curve, though single readings can be large; an effect the other way counts as inactive or inconclusive.

Experiments:
[1] = Quantitative High-Throughput drug screen in 47 multiple myeloma cell lines against the NCATS MIPE library collection: MOLP8_DSMZ cell viability assay (AID 1918977); also: nearly all actives have a fitted effect of over 45% in size; also: potency is read from the fitted curve at half-maximal effect
Method in brief: (§1)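 ATP-based luminescence (CellTiter-Glo, 5 min RT incubation) quantified surviving cells following two days' treatment with MIPE 4.0 agents at 37 °C, 5% CO2.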

[2] = Quantitative High-Throughput drug screen in 47 multiple myeloma cell lines against the NCATS MIPE library collection: NCIH929_DSMZ cell viability assay (AID 1918978); also: nearly all actives have a fitted effect of over 35% in size; also: potency is read from the fitted curve at half-maximal effect
Method in brief: as §1

[3] = Quantitative High-Throughput drug screen in 47 multiple myeloma cell lines against the NCATS MIPE library collection: OCIMY1_PLB cell viability assay (AID 1918979);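 also: series mostly up to about 46 µM; 100% = DMSO-only wells and 0% = cell-free media-only wells; nearly all actives have a fitted effect of over 35% in size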
Method in brief: as §1

[4] = Quantitative High-Throughput drug screen in 47 multiple myeloma cell lines against the NCATS MIPE library collection: MM1R_ATCC cell viability assay (AID 1918981); also: nearly all actives have a fitted effect of over 35% in size; also: potency is read from the fitted curve at half-maximal effect
Method in brief: as §1

[5] = Quantitative High-Throughput drug screen in 47 multiple myeloma cell lines against the NCATS MIPE library collection: LP1_DSMZ cell viability assay (AID 1918982); also: nearly all actives have a fitted effect of over 35% in size
Method in brief: as §1

[6] = Quantitative High-Throughput drug screen in 47 multiple myeloma cell lines against the NCATS MIPE library collection: L363_DSMZ cell viability assay (AID 1918984); also: nearly all actives have a fitted effect of over 40% in size; also: potency is read from the fitted curve at half-maximal effect
Method in brief: as §1

[7] = Quantitative High-Throughput drug screen in 47 multiple myeloma cell lines against the NCATS MIPE library collection: KMS34_JCRB cell viability assay (AID 1918985); also: nearly all actives have a fitted effect of over 40% in size; also: potency is read from the fitted curve at half-maximal effect
Method in brief: as §1

[8] = Quantitative High-Throughput drug screen in 47 multiple myeloma cell lines against the NCATS MIPE library collection: OPM1_PLB cell viability assay (AID 1918989); also: nearly all actives have a fitted effect of over 40% in size; also: potency is read from the fitted curve at half-maximal effect
Method in brief: as §1

[9] = Quantitative High-Throughput drug screen in 47 multiple myeloma cell lines against the NCATS MIPE library collection: SKMM1_PLB cell viability assay (AID 1919863); conditions: SKMM1 myeloma viability, CellTiter-Glo ATP, 48 h; viability: active compounds read low; also: nearly all actives have a fitted effect of over 35% in size; also: potency is read from the fitted curve at half-maximal effect; as to viability: series mostly up to about 46 µM
Method in brief: as §1

[10] = Quantitative High-Throughput drug screen in 47 multiple myeloma cell lines against the NCATS MIPE library collection: XG1_PLB cell viability assay (AID 1919866); also: nearly all actives have a fitted effect of over 35% in size; also: potency is read from the fitted curve at half-maximal effect
Method in brief: as §1

[11] = Quantitative High-Throughput drug screen in 47 multiple myeloma cell lines against the NCATS MIPE library collection: VP6_DJ cell viability assay (AID 1919867); also: nearly all actives have a fitted effect of over 40% in size; also: potency is read from the fitted curve at half-maximal effect
Method in brief: as §1

[12] = Quantitative High-Throughput drug screen in 47 multiple myeloma cell lines against the NCATS MIPE library collection: OCIMY5_PLB cell viability assay (AID 1918988); also: nearly all actives have a fitted effect of over 65% in size; also: potency is read from the fitted curve at half-maximal effect
Method in brief: as §1

[13] = Quantitative High-Throughput drug screen in 47 multiple myeloma cell lines against the NCATS MIPE library collection: XG6_PLB cell viability assay (AID 1919865); also: nearly all actives have a fitted effect of over 40% in size; also: potency is read from the fitted curve at half-maximal effect
Method in brief: as §1

[14] = Quantitative High-Throughput drug screen in 47 multiple myeloma cell lines against the NCATS MIPE library collection: MM1S_ATCC cell viability assay (AID 1918980); also: nearly all actives have a fitted effect of over 45% in size; also: potency is read from the fitted curve at half-maximal effect
Method in brief: as §1

[15] = Quantitative High-Throughput drug screen in 47 multiple myeloma cell lines against the NCATS MIPE library collection: OCIMY7_PLB cell viability assay (AID 1918987); also: potency is read from the fitted curve at half-maximal effect; nearly all actives have a fitted effect of over 65% in size
Method in brief: as §1

[16] = Quantitative High-Throughput drug screen in 47 multiple myeloma cell lines against the NCATS MIPE library collection: KMS28PE_JCRB cell viability assay (AID 1918983); also: nearly all actives have a fitted effect of over 35% in size
Method in brief: as §1

[17] = Quantitative High-Throughput drug screen in 47 multiple myeloma cell lines against the NCATS MIPE library collection: U266_ATCC cell viability assay (AID 1919864); also: nearly all actives have a fitted effect of over 35% in size; also: potency is read from the fitted curve at half-maximal effect;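 as to viability (% of DMSO control): 0% = media-only wells without cells and 100% = DMSO-only wells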
Method in brief: as §1

[18] = Quantitative High-Throughput drug screen in 47 multiple myeloma cell lines against the NCATS MIPE library collection: MMM1_PLB cell viability assay (AID 1918976)
Method in brief: as §1

[19] = Quantitative High-Throughput drug screen in 47 multiple myeloma cell lines against the NCATS MIPE library collection: UTMC2_PLB cell viability assay (AID 1919868); conditions: CellTiter-Glo ATP luminescence, 48 h; viability (% of DMSO control): at 45.8 µM; also: potency is read from the fitted curve at half-maximal effect; nearly all actives have a fitted effect of over 55% in size
Method in brief: as §1

CCCCNc1cc(C(=O)O)cc(S(N)(=O)=O)c1Oc1ccccc1
inactive: Potency [1] | Potency [2] | Potency [3] | Potency [4] | Potency [5] | Potency [6] | Potency [7] | Potency [8] | viability [9] 158% | Potency [10] | Potency [11]

CCN(c1ccccc1)c1cc(NC)[n+](C)c(C)n1
inactive: Potency [2] | Potency [3] | Potency [5] | Potency [8] | Potency [13] | Potency [10] | Potency [11]
active: Potency [1] 2.09 µM | Potency [7] 26.4 µM | Potency [12] 20.9 µM

Nc1nccc(-c2ccc3noc(-c4ccc(Cl)cc4)c3c2)n1
inactive: Potency [1] | Potency [3] | Potency [6] | Potency [8]
active: Potency [2] 20.9 µM | Potency [14] 16.6 µM | Potency [15] 20.9 µM | Potency [12] 18.7 µM | Potency [13] 2.64 µM | Potency [10] 3.72 µM

OC(CN1CCC(Cc2ccc(F)cc2)CC1)c1ccc(Cl)cc1 (centres undefined)
inactive: Potency [1] | Potency [2] | Potency [5] | Potency [6] | Potency [8] | Potency [13] | Potency [10]

Cc1c(C)c2c(c(C)c1O)CCC(C)(COc1ccc(CC3SC(=O)NC3=O)cc1)O2 (centres undefined)
inactive: Potency [1] | Potency [3] | Potency [4] | Potency [5] | Potency [16] | Potency [6] | Potency [8] | viability [9] 114% | Potency [17] | Potency [10] | Potency [11]

CCC(C)(C)C(=O)O[C@H]1C[C@@H](C)C=C2C=C[C@H](C)[C@H](CC[C@@H]3C[C@@H](O)CC(=O)O3)[C@H]21
active: Potency [1] 13.2 µM | Potency [2] 13.2 µM | Potency [6] 13.2 µM | Potency [12] 18.7 µM | Potency [8] 8.33 µM | Potency [9] 18.7 µM | Potency [13] 18.7 µM | Potency [10] 9.35 µM | Potency [11] 16.6 µM
inactive: Potency [3]

CCCc1nc2c(C)cc(-c3nc4ccccc4n3C)cc2n1Cc1ccc(-c2ccccc2C(=O)O)cc1
inactive: Potency [1] | Potency [2] | Potency [3] | Potency [4] | Potency [5] | Potency [16] | Potency [7] | Potency [8] | viability [9] 142%
active: Potency [13] 23.5 µM | Potency [10] 20.9 µM | Potency [11] 16.6 µM

Nc1ccc(S(=O)(=O)Nc2ccnn2-c2ccccc2)cc1
inactive: Potency [1] | Potency [2] | Potency [3] | Potency [14] | Potency [4] | Potency [5] | Potency [16] | Potency [6] | Potency [7] | viability [9] 145% | Potency [13]

O=C(Nc1cccnc1)N1CCC(Cc2cccc(Oc3ccc(C(F)(F)F)cn3)c2)CC1
active: Potency [18] 10.5 µM | Potency [6] 4.69 µM | Potency [12] 18.7 µM | Potency [8] 18.7 µM | Potency [17] 18.7 µM | Potency [13] 14.8 µM | Potency [11] 10.5 µM | Potency [19] 14.8 µM

COc1ccc(CCN2CCN(CCCc3ccccc3)CC2)cc1OC
inactive: Potency [1] | Potency [2] | Potency [4] | Potency [8] | viability [9] 104% | Potency [10]
active: Potency [13] 4.69 µM

NC(=O)c1ccc(-c2nc(-c3ccc4c(c3)OCCO4)c(-c3ccccn3)[nH]2)cc1
inactive: Potency [1] | Potency [2] | Potency [3] | Potency [4] | viability [9] 112%
active: Potency [6] 20.9 µM | Potency [12] 18.7 µM | Potency [13] 8.33 µM | Potency [11] 23.5 µM

NC(=O)c1ccc(-c2nc(-c3ccc4c(c3)OCO4)c(-c3ccccn3)[nH]2)cc1
active: Potency [4] 7.43 µM | Potency [7] 2.64 µM | Potency [12] 9.35 µM
inactive: Potency [1] | Potency [2] | Potency [3] | Potency [17] | Potency [13]

OC[C@H](Cc1ccccc1)Nc1nc(Oc2ccc3c(c2)CCC3)nc2c1ncn2Cc1ccc(-c2ccccc2)cc1
inactive: Potency [1] | Potency [4] | Potency [16] | Potency [11]
active: Potency [7] 18.7 µM | Potency [8] 11.8 µM

Oc1ccc(C2CNCCc3c2cc(O)c(O)c3Cl)cc1 (centres undefined)
inactive: Potency [1] | Potency [3] | Potency [5] | Potency [16] | Potency [8] | viability [9] 103% | Potency [17] | Potency [10]
active: Potency [2] 16.6 µM | Potency [14] 3.32 µM | Potency [7] 14.8 µM | Potency [12] 16.6 µM

COc1ccc(CC2=NN3C([C@@H](CCc4ccccc4)[C@@H](C)O)=NC(C)C3C(=O)N2)cc1OC (some centres undefined)
inactive: Potency [1] | Potency [2] | Potency [3] | Potency [14] | Potency [5] | Potency [16] | Potency [7] | Potency [12] | viability [9] 138% | Potency [17] | Potency [10]
active: Potency [8] 2.64 µM
